Assay [1] addresses High affinity nerve growth factor receptor (Homo sapiens) (UniProt P04629). The settings on record: at 1 µM.
In assay [2] the target is BDNF/NT-3 growth factors receptor (Homo sapiens) (UniProt Q16620). The settings on record: at 0.1 µM.
Assay [3] shares this target. The following applies: at 1 µM.
Assay [4] concerns the target NT-3 growth factor receptor (Homo sapiens) (UniProt Q16288). The following applies: at 0.1 µM.
For assay [5] the target is unchanged. The following applies: at 1 µM.
The target of assay [6] is T1, Tyrosine-protein kinase TXK (Homo sapiens) (UniProt P42681).
T1 sequence (whole entry): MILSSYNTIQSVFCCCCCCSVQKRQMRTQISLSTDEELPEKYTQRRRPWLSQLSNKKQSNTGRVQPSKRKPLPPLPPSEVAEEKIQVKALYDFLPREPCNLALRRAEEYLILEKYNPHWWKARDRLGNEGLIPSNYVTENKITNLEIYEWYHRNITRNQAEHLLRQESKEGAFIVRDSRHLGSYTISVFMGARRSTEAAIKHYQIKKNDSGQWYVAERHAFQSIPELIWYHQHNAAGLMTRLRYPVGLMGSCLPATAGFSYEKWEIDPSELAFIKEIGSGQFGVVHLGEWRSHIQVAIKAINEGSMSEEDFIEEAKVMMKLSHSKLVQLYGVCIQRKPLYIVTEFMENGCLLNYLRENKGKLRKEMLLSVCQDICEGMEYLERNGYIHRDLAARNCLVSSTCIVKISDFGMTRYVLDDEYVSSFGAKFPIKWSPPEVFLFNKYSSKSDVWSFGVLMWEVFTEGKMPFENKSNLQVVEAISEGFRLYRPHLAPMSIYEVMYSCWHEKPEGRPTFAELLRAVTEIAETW
The following applies: at 0.1 µM.

For assay [7], the target named is T1, Tyrosine-protein kinase TXK (Homo sapiens). The following applies: at 1 µM.
Assay [8] deals with Non-receptor tyrosine-protein kinase TYK2 (Homo sapiens) (UniProt P29597). The following applies: at 0.1 µM.
Assay [9] addresses T2, Dual specificity protein kinase TTK (Homo sapiens) (UniProt P33981).
T2 sequence (whole entry): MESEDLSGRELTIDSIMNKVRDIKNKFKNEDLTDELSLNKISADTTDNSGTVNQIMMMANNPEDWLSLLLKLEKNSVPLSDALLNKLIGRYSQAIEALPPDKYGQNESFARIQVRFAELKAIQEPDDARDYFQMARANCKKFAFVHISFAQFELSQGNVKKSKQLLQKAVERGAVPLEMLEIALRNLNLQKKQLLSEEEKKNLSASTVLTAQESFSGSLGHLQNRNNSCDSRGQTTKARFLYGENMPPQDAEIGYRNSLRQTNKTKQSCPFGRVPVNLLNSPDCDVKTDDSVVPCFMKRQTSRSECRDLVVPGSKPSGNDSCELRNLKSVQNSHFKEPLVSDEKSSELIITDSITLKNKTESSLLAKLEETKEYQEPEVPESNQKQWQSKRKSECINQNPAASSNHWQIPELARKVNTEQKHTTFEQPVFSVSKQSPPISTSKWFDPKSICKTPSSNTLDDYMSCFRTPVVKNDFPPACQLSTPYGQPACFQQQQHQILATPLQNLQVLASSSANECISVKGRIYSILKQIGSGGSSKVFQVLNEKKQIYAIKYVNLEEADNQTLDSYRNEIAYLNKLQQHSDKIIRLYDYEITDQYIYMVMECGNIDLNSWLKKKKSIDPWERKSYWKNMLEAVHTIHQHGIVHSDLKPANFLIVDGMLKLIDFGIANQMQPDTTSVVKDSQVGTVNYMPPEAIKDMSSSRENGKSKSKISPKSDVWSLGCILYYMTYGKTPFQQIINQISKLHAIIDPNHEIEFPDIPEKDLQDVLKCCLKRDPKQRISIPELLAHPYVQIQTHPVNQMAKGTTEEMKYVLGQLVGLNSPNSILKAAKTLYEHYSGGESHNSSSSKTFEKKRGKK
The settings on record: at 1 µM.

In assay [10] the target is T3, Aurora kinase A (Homo sapiens) (UniProt O14965).
T3 sequence (whole entry): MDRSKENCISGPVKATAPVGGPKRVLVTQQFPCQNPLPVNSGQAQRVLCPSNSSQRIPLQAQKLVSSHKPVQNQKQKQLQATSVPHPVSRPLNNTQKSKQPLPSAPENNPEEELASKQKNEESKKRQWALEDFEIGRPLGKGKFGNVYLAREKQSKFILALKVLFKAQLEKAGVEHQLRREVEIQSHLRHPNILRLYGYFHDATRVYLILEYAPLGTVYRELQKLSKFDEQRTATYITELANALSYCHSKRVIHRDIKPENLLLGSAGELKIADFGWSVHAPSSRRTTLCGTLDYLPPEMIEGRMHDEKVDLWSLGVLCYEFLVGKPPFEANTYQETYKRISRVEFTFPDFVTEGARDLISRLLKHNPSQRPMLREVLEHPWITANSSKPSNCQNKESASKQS
The following applies: at 0.1 µM.

Assay [11] concerns the target T3, Aurora kinase A (Homo sapiens). The settings on record: at 1 µM.
Assay [12] deals with Aurora kinase B (Homo sapiens) (UniProt Q96GD4). The following applies: at 0.1 µM.
Sequence of Aurora kinase B (Homo sapiens) (Q96GD4 whole entry): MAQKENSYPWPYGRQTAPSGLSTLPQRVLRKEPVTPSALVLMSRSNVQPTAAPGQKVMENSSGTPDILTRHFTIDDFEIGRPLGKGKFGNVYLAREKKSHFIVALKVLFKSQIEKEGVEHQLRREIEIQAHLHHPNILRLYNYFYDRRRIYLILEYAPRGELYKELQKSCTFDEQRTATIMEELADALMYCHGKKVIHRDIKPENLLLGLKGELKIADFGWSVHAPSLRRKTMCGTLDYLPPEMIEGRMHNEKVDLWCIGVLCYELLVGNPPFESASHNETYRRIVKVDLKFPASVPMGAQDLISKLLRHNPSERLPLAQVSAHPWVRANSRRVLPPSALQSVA
For assay [13] the target is unchanged. The settings on record: at 1 µM.
The target of assay [14] is T4, Aurora kinase C (Homo sapiens) (UniProt Q9UQB9).
T4 sequence (whole entry): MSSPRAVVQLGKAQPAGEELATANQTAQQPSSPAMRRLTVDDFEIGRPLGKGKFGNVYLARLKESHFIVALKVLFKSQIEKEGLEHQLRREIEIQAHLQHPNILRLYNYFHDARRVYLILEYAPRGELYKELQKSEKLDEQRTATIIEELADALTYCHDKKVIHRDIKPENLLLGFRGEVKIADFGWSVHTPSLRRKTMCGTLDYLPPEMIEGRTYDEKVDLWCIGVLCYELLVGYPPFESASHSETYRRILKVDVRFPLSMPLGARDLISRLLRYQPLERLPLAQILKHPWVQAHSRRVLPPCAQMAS
The following applies: at 0.1 µM.

Assay [15] has as its target T4, Aurora kinase C (Homo sapiens). The settings on record: at 1 µM.
In assay [16] the target is Serine/threonine-protein kinase 10 (Homo sapiens) (UniProt O94804). The following applies: at 0.1 µM.
Sequence of Serine/threonine-protein kinase 10 (Homo sapiens) (O94804 whole entry, looked up): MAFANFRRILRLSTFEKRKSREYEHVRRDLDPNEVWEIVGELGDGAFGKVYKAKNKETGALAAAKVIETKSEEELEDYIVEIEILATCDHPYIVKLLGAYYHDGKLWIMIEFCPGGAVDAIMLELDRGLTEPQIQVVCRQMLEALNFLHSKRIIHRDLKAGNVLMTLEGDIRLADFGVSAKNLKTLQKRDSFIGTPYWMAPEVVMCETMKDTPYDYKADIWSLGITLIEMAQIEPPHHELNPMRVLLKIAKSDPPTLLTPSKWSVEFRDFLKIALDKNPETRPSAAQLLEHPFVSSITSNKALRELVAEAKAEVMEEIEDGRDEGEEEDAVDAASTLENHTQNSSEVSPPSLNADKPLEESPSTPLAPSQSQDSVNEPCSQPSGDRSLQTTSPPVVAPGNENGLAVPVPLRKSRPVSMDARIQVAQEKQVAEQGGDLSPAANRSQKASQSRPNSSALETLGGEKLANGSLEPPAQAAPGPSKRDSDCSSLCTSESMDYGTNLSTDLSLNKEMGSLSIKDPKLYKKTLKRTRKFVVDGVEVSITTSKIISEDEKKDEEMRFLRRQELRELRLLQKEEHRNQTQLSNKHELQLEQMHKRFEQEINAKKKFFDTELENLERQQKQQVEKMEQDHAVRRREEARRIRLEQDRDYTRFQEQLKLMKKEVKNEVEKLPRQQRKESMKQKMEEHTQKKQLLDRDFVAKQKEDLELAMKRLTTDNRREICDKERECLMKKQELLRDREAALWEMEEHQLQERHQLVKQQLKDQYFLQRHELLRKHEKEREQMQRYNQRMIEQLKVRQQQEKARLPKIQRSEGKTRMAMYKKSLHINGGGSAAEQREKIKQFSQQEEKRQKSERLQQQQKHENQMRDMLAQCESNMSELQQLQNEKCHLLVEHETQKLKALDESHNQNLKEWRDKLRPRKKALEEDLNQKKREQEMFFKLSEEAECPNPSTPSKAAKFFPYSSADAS
The target is the same in assay [17]. The following applies: at 1 µM.
Assay [18] deals with T5, Mitogen-activated protein kinase kinase kinase kinase 2 (Homo sapiens) (UniProt Q12851).
T5 sequence (whole entry): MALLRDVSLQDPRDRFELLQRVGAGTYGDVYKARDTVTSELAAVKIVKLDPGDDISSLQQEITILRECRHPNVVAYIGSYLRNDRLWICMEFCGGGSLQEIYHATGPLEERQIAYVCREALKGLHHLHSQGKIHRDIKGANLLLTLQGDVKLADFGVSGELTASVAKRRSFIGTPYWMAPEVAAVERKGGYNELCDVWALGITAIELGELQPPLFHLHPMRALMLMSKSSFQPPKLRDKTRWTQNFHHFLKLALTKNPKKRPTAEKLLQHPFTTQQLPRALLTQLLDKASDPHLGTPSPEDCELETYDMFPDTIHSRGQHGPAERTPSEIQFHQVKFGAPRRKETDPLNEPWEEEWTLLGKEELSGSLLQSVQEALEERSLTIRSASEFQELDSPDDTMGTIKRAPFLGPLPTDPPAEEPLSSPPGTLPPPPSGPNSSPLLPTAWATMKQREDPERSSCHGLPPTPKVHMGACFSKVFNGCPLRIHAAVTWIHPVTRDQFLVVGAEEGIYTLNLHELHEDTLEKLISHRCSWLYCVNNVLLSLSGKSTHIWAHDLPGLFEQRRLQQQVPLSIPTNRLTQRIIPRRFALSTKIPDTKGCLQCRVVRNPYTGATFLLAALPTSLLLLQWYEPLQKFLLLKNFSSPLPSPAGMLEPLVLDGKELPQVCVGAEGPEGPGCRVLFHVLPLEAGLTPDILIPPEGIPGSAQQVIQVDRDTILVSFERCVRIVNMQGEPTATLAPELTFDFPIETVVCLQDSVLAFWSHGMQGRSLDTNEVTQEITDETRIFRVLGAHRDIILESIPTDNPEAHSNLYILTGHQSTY
The settings on record: at 0.1 µM.

Assay [19] concerns the target T5, Mitogen-activated protein kinase kinase kinase kinase 2 (Homo sapiens). The settings on record: at 1 µM.
Assay [20] concerns the target Mitogen-activated protein kinase kinase kinase kinase 4 (Homo sapiens) (UniProt O95819). The settings on record: at 0.1 µM.

Data on 6 compounds can be found in ChEMBL document CHEMBL1961873, “Compounds: GSK PKIS; Assays: Nanosyn kinase panel” (2012).

A word on the inhibition: it is the drop in the measured response relative to a control, in per cent.

Sequence of NT-3 growth factor receptor (Homo sapiens) (Q16288 32-839 limits assumed): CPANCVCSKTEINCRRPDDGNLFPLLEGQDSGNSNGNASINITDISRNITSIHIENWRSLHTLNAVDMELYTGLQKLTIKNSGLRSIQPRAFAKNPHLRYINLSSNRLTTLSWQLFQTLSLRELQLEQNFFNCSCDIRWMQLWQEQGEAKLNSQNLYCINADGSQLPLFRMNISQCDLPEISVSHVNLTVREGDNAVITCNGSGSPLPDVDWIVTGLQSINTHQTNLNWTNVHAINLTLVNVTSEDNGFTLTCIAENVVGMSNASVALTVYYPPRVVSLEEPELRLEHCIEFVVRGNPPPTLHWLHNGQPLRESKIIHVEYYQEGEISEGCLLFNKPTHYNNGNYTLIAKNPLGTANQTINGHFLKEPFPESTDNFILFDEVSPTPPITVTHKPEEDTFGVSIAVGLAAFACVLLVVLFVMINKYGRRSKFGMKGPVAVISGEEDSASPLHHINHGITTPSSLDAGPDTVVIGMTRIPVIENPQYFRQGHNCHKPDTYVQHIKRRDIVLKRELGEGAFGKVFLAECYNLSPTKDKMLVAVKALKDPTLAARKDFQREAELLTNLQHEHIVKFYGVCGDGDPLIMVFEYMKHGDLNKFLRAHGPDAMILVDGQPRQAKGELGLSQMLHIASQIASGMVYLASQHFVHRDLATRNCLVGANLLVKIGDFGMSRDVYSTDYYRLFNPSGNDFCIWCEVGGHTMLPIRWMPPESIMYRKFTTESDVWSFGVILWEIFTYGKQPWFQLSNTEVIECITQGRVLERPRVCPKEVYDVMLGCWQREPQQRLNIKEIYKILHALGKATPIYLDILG
Sequence of Mitogen-activated protein kinase kinase kinase kinase 4 (Homo sapiens) (O95819 2-1239 limits assumed): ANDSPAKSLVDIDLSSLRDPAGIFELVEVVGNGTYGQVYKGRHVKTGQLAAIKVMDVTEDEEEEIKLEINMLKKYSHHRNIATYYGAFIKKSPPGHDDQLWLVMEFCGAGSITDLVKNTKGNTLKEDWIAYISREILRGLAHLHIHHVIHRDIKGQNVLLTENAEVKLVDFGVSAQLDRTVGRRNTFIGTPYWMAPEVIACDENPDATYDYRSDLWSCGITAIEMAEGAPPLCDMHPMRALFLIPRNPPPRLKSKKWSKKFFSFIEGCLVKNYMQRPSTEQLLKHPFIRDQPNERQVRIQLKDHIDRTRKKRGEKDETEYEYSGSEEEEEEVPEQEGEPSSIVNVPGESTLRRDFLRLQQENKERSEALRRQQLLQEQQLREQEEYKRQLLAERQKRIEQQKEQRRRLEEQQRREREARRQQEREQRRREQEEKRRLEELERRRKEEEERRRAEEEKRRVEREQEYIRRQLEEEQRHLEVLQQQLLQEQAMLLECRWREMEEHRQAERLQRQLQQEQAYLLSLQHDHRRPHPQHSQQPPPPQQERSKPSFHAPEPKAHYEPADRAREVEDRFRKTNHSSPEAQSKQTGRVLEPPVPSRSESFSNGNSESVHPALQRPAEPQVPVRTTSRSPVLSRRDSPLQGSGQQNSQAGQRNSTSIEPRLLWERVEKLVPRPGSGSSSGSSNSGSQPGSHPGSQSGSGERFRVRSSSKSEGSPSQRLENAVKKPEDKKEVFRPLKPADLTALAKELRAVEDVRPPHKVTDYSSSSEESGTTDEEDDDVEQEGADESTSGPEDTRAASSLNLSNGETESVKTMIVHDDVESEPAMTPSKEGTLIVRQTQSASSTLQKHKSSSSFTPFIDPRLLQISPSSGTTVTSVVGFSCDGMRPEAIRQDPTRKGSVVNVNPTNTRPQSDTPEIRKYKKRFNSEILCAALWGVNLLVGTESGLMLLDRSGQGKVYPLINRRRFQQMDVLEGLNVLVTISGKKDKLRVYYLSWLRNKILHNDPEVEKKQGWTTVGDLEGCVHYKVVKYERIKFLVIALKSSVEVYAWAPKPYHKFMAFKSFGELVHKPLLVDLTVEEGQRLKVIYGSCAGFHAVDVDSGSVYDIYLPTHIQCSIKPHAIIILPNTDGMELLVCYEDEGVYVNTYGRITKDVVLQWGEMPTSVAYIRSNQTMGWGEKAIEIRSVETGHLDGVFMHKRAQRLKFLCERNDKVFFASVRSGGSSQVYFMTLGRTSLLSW
Sequence of High affinity nerve growth factor receptor (Homo sapiens) (P04629 33-796 limits assumed): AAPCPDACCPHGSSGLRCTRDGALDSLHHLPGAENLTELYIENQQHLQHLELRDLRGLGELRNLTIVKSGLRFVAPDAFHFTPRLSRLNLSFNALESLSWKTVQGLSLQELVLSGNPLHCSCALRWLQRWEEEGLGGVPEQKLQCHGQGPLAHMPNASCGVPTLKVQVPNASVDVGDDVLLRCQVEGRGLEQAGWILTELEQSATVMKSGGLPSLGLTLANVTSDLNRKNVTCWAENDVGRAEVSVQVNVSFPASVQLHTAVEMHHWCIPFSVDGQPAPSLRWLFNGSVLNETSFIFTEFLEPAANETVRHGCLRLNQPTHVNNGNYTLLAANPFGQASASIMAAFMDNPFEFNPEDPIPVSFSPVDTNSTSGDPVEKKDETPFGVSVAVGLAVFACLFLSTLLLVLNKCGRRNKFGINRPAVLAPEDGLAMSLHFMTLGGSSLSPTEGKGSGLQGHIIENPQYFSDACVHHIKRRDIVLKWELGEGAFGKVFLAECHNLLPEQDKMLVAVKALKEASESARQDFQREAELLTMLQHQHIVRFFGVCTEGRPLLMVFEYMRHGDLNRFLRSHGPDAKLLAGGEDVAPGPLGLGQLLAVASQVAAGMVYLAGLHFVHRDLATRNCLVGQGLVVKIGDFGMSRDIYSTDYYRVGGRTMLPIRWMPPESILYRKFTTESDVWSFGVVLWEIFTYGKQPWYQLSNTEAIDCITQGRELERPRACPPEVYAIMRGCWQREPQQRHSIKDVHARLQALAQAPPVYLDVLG
Sequence of BDNF/NT-3 growth factors receptor (Homo sapiens) (Q16620 32-822 limits assumed): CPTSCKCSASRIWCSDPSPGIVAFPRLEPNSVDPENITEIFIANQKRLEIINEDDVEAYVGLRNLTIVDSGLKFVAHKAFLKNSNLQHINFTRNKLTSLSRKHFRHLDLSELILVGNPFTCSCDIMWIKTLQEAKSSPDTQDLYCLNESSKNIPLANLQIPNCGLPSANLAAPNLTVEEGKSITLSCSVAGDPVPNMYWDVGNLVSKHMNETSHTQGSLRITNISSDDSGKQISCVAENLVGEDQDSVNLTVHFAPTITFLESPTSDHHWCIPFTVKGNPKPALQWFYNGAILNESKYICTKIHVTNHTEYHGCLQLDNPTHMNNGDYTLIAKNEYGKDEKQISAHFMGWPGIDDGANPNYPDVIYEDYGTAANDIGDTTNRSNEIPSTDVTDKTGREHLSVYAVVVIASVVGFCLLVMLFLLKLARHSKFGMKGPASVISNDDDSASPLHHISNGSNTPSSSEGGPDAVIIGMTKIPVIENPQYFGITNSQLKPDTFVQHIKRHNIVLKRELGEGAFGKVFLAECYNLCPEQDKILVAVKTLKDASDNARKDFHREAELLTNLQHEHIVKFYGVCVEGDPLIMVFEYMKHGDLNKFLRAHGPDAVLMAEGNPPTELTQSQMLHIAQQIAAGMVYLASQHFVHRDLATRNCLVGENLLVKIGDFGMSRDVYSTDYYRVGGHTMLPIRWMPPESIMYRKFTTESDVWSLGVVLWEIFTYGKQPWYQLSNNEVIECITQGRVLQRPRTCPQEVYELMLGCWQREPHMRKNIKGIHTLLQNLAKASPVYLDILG

Take `COC(=O)Nc1nc2cc(Oc3cccc(NC(=O)Nc4cc(C(F)(F)F)ccc4F)c3)ccc2[nH]1`: the inhibition in [1] was -0.96%; in [2] it was -0.54%; in [3], 2.43%; in assay [4], -0.83%; in assay [5], 5.81%; in assay [6], 2.14%. Further, the inhibition in assay [7] was 2.8%; in assay [8], 1.53%; in [9], 0.75%; in assay [10], 1.04%; in [11], 1.22%; in assay [12], -1.59%. Moreover, the inhibition in assay [13] was -0.29%; in assay [14] it was 0.03%; in [15], 4.29%; in assay [16] it was 4.04%; in assay [17] it was 12.5%; in assay [18], 1.34%. Further, the figures for the inhibition in assay [19] and in assay [20] were 3.06% and 3.21%, respectively.

Turning to `CCn1c(-c2nonc2N)nc2c(N3CCCC3)nccc21`, the inhibition in assay [1] was 0.75%; in assay [2], -0.07%; in [3], 0.49%; in assay [4], -0.45%; in assay [5], -0.34%; in assay [6], -0.75%. Besides, the inhibition in assay [7] was -2.21%; in assay [8] it was 2.25%; in assay [9] it was -1.76%; in [10], -1.86%; in [11] it was 2.53%; in assay [12], -1.12%. For the same compound, the inhibition in assay [13] is 5.43%; in assay [14] it was 0.17%; in [15], -2.42%; in [16], -0.24%; in assay [17], 2.42%; in assay [18] it was 1.22%. The inhibition came to 4.2% in assay [19] and 0.97% in assay [20].

For `O=C1NC(=O)C(c2ccccc2Cl)=C1Nc1cccc(O)c1`, the inhibition stood at 0.59% in assay [1]; 1.19% in [2]; 1.88% in assay [3]; 0.46% in [4]; 4.4% in assay [5]; 3.39% in assay [6]. In addition, the inhibition in [7] was 4.53%; in assay [8], -5.26%; in [9] it was -9.72%; in assay [10] it was 3.17%; in assay [11] it was 11.6%; in assay [12], 2.88%. The inhibition in [13] amounted to 7.74%; in assay [14], 1.84%; in assay [15] it was 7.14%; in [16], 8.75%; in assay [17], 49.3%; in assay [18], 1.12%. Further, the figures for the inhibition in assay [19] and in assay [20] were 2.09% and 3.71%, respectively.

`O=C1Nc2ccc(C(=O)c3ccco3)cc2C1=Cc1cc(Cl)c(O)c(Cl)c1`: the inhibition in [1] turned out to be 21%; in [2], 5.68%; in assay [3] it was 29.1%; in [4] it was 9.19%; in assay [5] it was 47.1%; in [6], 3.45%. Moreover, the inhibition in [7] was 11.2%; in assay [8] it was -3.77%; in [9], 21.9%; in assay [10] it was 7.35%; in assay [11], 67.3%; in assay [12], 3.22%. Besides, the inhibition in assay [13] came out at 13.3%; in assay [14], 3.45%; in [15], 36.7%; in assay [16], 4.59%; in assay [17], 15.1%; in [18], 1.22%. The inhibition was determined as 7.56% in assay [19] and 27.5% in assay [20].

Turning to `CN1CCC(C(=O)Nc2n[nH]c3nnc(-c4ccccc4)cc23)CC1`, the inhibition turned out to be 1.65% in assay [1]; 2.71% in assay [2]; 5.68% in assay [3]; 2.52% in assay [4]; 6.56% in assay [5]; 2.62% in assay [6]. The inhibition in assay [7] is 4.13%; in assay [8], -3.53%; in assay [9] it was 15%; in assay [10], 3.39%; in assay [11], 8.78%; in assay [12], 3.81%. The inhibition in assay [13] is 9.47%; in assay [14], 4.39%; in assay [15] it was -2.07%; in [16] it was 8.49%; in assay [17], 9.99%; in assay [18], 0.73%. Also, the inhibition was determined as 3.35% in assay [19] and 6.6% in assay [20].

Consider `COc1cc2ncn(-c3cc(O[C@@H](C)c4ccccc4Cl)c(C(N)=O)s3)c2cc1OC`, for which the inhibition in [1] is 6.09%; in assay [2], 5.59%; in assay [3] it was 18.6%; in assay [4], 6.76%; in assay [5] it was 32.5%; in assay [6] it was -1.39%. Also, the inhibition was 5.82% in [7]; -2.87% in assay [8]; 9.98% in assay [9]; 4.95% in [10]; 18.1% in assay [11]; 8.64% in assay [12]. The inhibition worked out at 38.8% in [13]; 8% in [14]; 49.3% in assay [15]; 54% in assay [16]; 79.5% in [17]; 6.14% in [18]. For the same compound, the results for the inhibition in assay [19] and in assay [20] were 20.2% and 5.91%, respectively.
